From PubChem BioAssay (NCI)
This is part of a sample that, as a whole, favours compounds with a hit. Of some 83,000 tested, about 20% had one in any assay.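 The test compound was applied at a single concentration to cells in 96-well plates for 48 hours, and percent growth was recorded.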 The source made the active and inactive calls. How the source made its calls: active means growth percent below 10; inactive means the rest.

Columns and labels:
Experiment in all cases: NCI-60 one-dose screen, 48 h (100 = growth as untreated, 0 = no growth, -100 = all killed)
Details in all cases: 10 µM unless noted
T-47D breast = tested on: T-47D breast
BT-549 breast = tested on: BT-549 breast
MDA-MB-435 melanoma = tested on: MDA-MB-435 melanoma
SW-620 colon = tested on: SW-620 colon
MCF7 breast = tested on: MCF7 breast
HCT-116 colon = tested on: HCT-116 colon
HCC-2998 colon = tested on: HCC-2998 colon
KM12 colon = tested on: KM12 colon

Measured: growth

O=C(CCC(=O)N/N=C/c1ccccc1O)N/N=C/c1ccccc1O
inactive: T-47D breast 51.5% | BT-549 breast 76.5% | MDA-MB-435 melanoma 64.8% | SW-620 colon 44.8% | MCF7 breast 39.9% | HCT-116 colon 25.9%

Cc1ccc(Sc2nnc(/N=C3\C(=O)Nc4ccccc43)s2)cc1
inactive: T-47D breast 107% | BT-549 breast 116% | MDA-MB-435 melanoma 103% | SW-620 colon 96.2% | MCF7 breast 101% | HCT-116 colon 104% | HCC-2998 colon 116%

CN(C)CCCn1c2c(c3ncccc3c1=O)C(=O)c1ccccc1-2
inactive: T-47D breast 47.8% | BT-549 breast 67.3% | MDA-MB-435 melanoma 64% | SW-620 colon 24% | MCF7 breast 11.8% | HCT-116 colon 11.2%

C=C(C)[C@@H]1CC[C@]2(C(=O)O)CC[C@]3(C)[C@H](CC[C@@H]4[C@@]5(C)C[C@@H](Cc6cn(CCO[C@@H]7O[C@H](COC(C)=O)[C@H](OC(C)=O)[C@H](OC(C)=O)[C@H]7OC(C)=O)nn6)[C@H](O)C(C)(C)[C@@H]5CC[C@]43C)[C@@H]12
inactive: T-47D breast 51.6% | BT-549 breast 42.7% | MDA-MB-435 melanoma 94.2% | SW-620 colon 77.1% | MCF7 breast 47.1% | HCT-116 colon 44.7% | HCC-2998 colon 81.5%

C#Cc1cccc(Nc2ncnc3ccc(-c4cncc(NS(C)(=O)=O)c4)cc23)c1
active: T-47D breast -5.8%
inactive: BT-549 breast 19.2% | MDA-MB-435 melanoma 44.8% | SW-620 colon 31.1% | MCF7 breast 10.9% | HCT-116 colon 11%

O=C(CCc1nnc(Cn2cnc3nc[nH]c3c2=O)o1)c1nc2ncccc2[nH]1
inactive: T-47D breast 94.5% | BT-549 breast 95.9% | MDA-MB-435 melanoma 99.5% | SW-620 colon 96% | MCF7 breast 97.2% | HCT-116 colon 97.3% | HCC-2998 colon 105% | KM12 colon 105%

COC(=O)c1c2c(c(C)[n+]([O-])c1C)C(=O)C(NCc1ccc(Cl)cc1)=CC2=O
inactive: T-47D breast 37.5% | BT-549 breast 77.9% | SW-620 colon 45.9% | MCF7 breast 35.9% | HCT-116 colon 11.5% | HCC-2998 colon 59.6% | KM12 colon 48.8%
active: MDA-MB-435 melanoma 9.83%

N#CC1=C(N)Oc2c(sc3c(F)cccc23)C1c1ccc(F)cc1 (stereo not given)
inactive: T-47D breast 42.5% | BT-549 breast 30.9% | SW-620 colon 35.8% | MCF7 breast 18.9% | HCT-116 colon 17.4% | HCC-2998 colon 57.2% | KM12 colon 30.3%
active: MDA-MB-435 melanoma -51.7%

COc1ccc(/C(C)=C(/c2ccc(OCCCN(C)C)cc2)c2ccc(OC(=O)Cc3ccccc3)cc2)cc1
inactive: T-47D breast 38.2% | BT-549 breast 76.5% | MDA-MB-435 melanoma 71.9% | SW-620 colon 91.8% | MCF7 breast 25.4% | HCT-116 colon 57.4% | HCC-2998 colon 86.7% | KM12 colon 73.9%

Oc1c(Cl)cc(Cl)c2ccc(Cn3cc(-c4cc(C(F)(F)F)cc(C(F)(F)F)c4)nn3)nc12
inactive: T-47D breast 33.7% | BT-549 breast 66% | MDA-MB-435 melanoma 43.5% | MCF7 breast 21.2% | HCC-2998 colon 101% | KM12 colon 102%
active: SW-620 colon 4.61% | HCT-116 colon 1.78%

O=C1/C(=C/c2ccc(-c3ccc(Br)cc3)o2)SC(=S)N1CCc1ccc(O)cc1
inactive: T-47D breast 58.4% | BT-549 breast 77.8% | MDA-MB-435 melanoma 48.8% | SW-620 colon 81.2% | MCF7 breast 82.6% | HCT-116 colon 75.2% | HCC-2998 colon 93.6% | KM12 colon 42.9%

CC(=O)n1nc(C(=O)OC(C)C)c2cc(C)c(C)cc21
inactive: T-47D breast 88.7% | BT-549 breast 98.2% | MDA-MB-435 melanoma 98.6% | SW-620 colon 98.8% | MCF7 breast 90.8% | HCT-116 colon 83.8% | HCC-2998 colon 105% | KM12 colon 105%

CCCCC[C@@H]1Cc2cc(O)c(C(=O)O)c3c2[C@H](C[C@]2(OC[C@@H](CC(=O)[C@@](C)(CC)C(=O)OC)[C@@H]2C)O3)O1
inactive: T-47D breast 98.5% | BT-549 breast 121% | MDA-MB-435 melanoma 117% | SW-620 colon 111% | MCF7 breast 99.3% | HCT-116 colon 111% | HCC-2998 colon 133% | KM12 colon 105%

Cc1ccc(Cc2cnc(NC(=O)c3cc(Br)cs3)s2)cc1
inactive: T-47D breast 44.4% | BT-549 breast 37.1% | SW-620 colon 42% | MCF7 breast 30.3% | HCT-116 colon 32.9% | HCC-2998 colon 82.9% | KM12 colon 47.3%
active: MDA-MB-435 melanoma -16.5%

CS(=O)(=O)C1=CN(CCO)C(=O)N2CCCN=C12
inactive: T-47D breast 102% | BT-549 breast 102% | MDA-MB-435 melanoma 102% | SW-620 colon 93.4% | MCF7 breast 104% | HCT-116 colon 97% | HCC-2998 colon 98.6% | KM12 colon 105%

COc1cccc([C@H]2c3[nH]c4ccccc4c3C[C@H]3C(=O)N(CCCCCCC(=O)NO)CC(=O)N23)c1
inactive: T-47D breast 31.5% | BT-549 breast 77.9% | MDA-MB-435 melanoma 61.2% | SW-620 colon 57.4% | MCF7 breast 53.7% | HCT-116 colon 35.3% | HCC-2998 colon 68.2% | KM12 colon 78.9%

Cn1c(O)c(C=NCCN=Cc2c(O)n(C)c(=O)n(C)c2=O)c(=O)n(C)c1=O
inactive: T-47D breast 96.1% | BT-549 breast 118% | MDA-MB-435 melanoma 93.7% | SW-620 colon 107% | MCF7 breast 108% | HCT-116 colon 81.1% | HCC-2998 colon 92.2% | KM12 colon 98.7%

COc1cc2c(c(OC)c1OC)CCC(c1cccc(C(=O)Nc3cccc(Br)c3)c1)O2 (stereo not given)
inactive: T-47D breast 40.6% | BT-549 breast 80.8% | MDA-MB-435 melanoma 69.6% | SW-620 colon 79.6% | MCF7 breast 77.8% | HCT-116 colon 55% | HCC-2998 colon 103% | KM12 colon 81.2%

CC(C)OC(=O)c1ccc2[nH]c(O)c(C(=Nc3ccc(N(C)C(=O)CN4CCN(C)CC4)cc3)c3ccccc3)c2c1
active: T-47D breast -47.7% | BT-549 breast -78.8% | MDA-MB-435 melanoma -92.6% | SW-620 colon -64.6% | MCF7 breast -65.5% | HCT-116 colon -47.9% | HCC-2998 colon -84.2% | KM12 colon -43.2%

CCOC(=O)c1c(C)nc2c(c1N)CC(=O)N2Cc1cc(F)cc(Cl)c1
inactive: T-47D breast 76.3% | BT-549 breast 96.3% | MDA-MB-435 melanoma 92% | SW-620 colon 103% | MCF7 breast 84.9% | HCT-116 colon 79.9% | HCC-2998 colon 113% | KM12 colon 97%

Oc1c(Cl)cc(Cl)c2ccc(Cn3cc(-c4ccc(C(F)(F)F)cc4)nn3)nc12
inactive: T-47D breast 55.4% | BT-549 breast 77.7% | MDA-MB-435 melanoma 59.5% | MCF7 breast 29.4% | HCC-2998 colon 105% | KM12 colon 101%
active: SW-620 colon 7.74% | HCT-116 colon 8.81%

O=S(=O)(Nc1ccccc1)c1ccc(C2CC3(Cl)C(Cl)=C(Cl)C2(Cl)C3(Cl)Cl)cc1 (stereo not given)
inactive: T-47D breast 29.4% | BT-549 breast 76.4% | MDA-MB-435 melanoma 23.6% | SW-620 colon 30.7% | MCF7 breast 23.2% | HCT-116 colon 17.6% | HCC-2998 colon 53.5% | KM12 colon 22.7%

COc1ccc(C(=O)Nc2cccc(C3CC(=O)c4c(cc(OC)c(OC)c4OC)O3)c2)cc1 (stereo not given)
inactive: BT-549 breast 34.7% | SW-620 colon 27.3% | MCF7 breast 15.2% | HCT-116 colon 10.9% | HCC-2998 colon 64.9% | KM12 colon 13.8%
active: T-47D breast 7.66% | MDA-MB-435 melanoma -47.3%

COc1ccc(C2c3sc4c(F)cccc4c3Oc3nc[nH]c(=O)c32)cc1 (stereo not given)
inactive: T-47D breast 70.5% | BT-549 breast 84.6% | MDA-MB-435 melanoma 82.1% | SW-620 colon 89.7% | MCF7 breast 45.7% | HCT-116 colon 79.9% | HCC-2998 colon 91.7% | KM12 colon 81.7%

C=C1C(=O)O[C@H]2[C@H]1CC/C(COC(=O)NCc1ccc(Cn3c(=O)sn(CCI)c3=O)cc1)=C\CC[C@@]1(C)O[C@@H]21
active: SW-620 colon -2.89%
inactive: T-47D breast 27.1% | BT-549 breast 69.8% | MDA-MB-435 melanoma 57.1% | MCF7 breast 24.7% | HCT-116 colon 20% | HCC-2998 colon 107% | KM12 colon 91.5%

N#C/C(=C\c1ccc(-c2ccc(Cl)cc2)o1)C(=O)Nc1ncc(Cc2ccc(Cl)cc2)s1
active: HCT-116 colon 3.14%
inactive: T-47D breast 14.3% | BT-549 breast 58.2% | MDA-MB-435 melanoma 21.2% | SW-620 colon 13.7% | MCF7 breast 45.9% | HCC-2998 colon 77.5% | KM12 colon 36.8%

CCCCCCNC(=O)Oc1ccc(/C(=C(/C)Cc2ccc(OC)cc2)c2ccc(OCCCN(C)C)cc2)cc1
active: SW-620 colon -21.8% | MCF7 breast 8.65% | HCT-116 colon -52.2%
inactive: T-47D breast 18.9% | BT-549 breast 79% | MDA-MB-435 melanoma 19.5% | HCC-2998 colon 35.2% | KM12 colon 35.6%

Cc1ccccc1Cn1cnc2ccc(-c3cc(NC(=O)c4ccc(NC5CCN(C)CC5)cc4)n[nH]3)cc21
inactive: T-47D breast 92.2% | BT-549 breast 68.2% | MDA-MB-435 melanoma 61% | SW-620 colon 93.1% | MCF7 breast 77.1% | HCT-116 colon 48.8% | HCC-2998 colon 90.5% | KM12 colon 39.6%

CC(C)N1CN2C(=S)NC3C2N(C1)C(=S)N3C (stereo not given)
inactive: T-47D breast 92.4% | BT-549 breast 124% | MDA-MB-435 melanoma 104% | SW-620 colon 101% | MCF7 breast 93% | HCT-116 colon 105% | HCC-2998 colon 113% | KM12 colon 94.4%

COc1cc(CNC(=O)/C=C/C=C/c2ccc3c(c2)OCO3)ccc1OCc1cn(-c2ccc(C)c(C)c2)nn1
inactive: T-47D breast 80.5% | BT-549 breast 88.3% | MDA-MB-435 melanoma 76.9% | SW-620 colon 92.1% | MCF7 breast 81.9% | HCT-116 colon 75.2% | HCC-2998 colon 98% | KM12 colon 84%

Cc1cc2c([nH]1)CSc1cc(S(=O)(=O)c3ccccc3)c(=O)[nH]c1-2
inactive: MDA-MB-435 melanoma 10.6% [100 µM] | SW-620 colon 23.8% [100 µM] | HCC-2998 colon 12.4% [100 µM]
active: T-47D breast 4.92% [100 µM] | BT-549 breast -12.2% [100 µM] | MCF7 breast -0.665% [100 µM] | HCT-116 colon 1.35% [100 µM] | KM12 colon -37.2% [100 µM]
